# Measurements published in paper PMC4336329 (PLoS ONE, 2015).
# Out of some 310,000 compounds screened, about 14,000 (4.5%) showed an effect of 50% or more. The effect is printed as a negative number. The full list was thinned out, with strong results kept by preference.
# Biological target: human ether-à-go-go-related gene (hERG) potassium channel (human, UniProt Q12809)
# Experiment: primary screen, population patch clamp on CHO cells stably expressing hERG; higher = less effect of the substance
# 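Further: peak tail current of the secondary pulse compared with the same well before compound.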
# human ether-à-go-go-related gene (hERG) potassium channel, sequence (Q12809 whole entry, looked up): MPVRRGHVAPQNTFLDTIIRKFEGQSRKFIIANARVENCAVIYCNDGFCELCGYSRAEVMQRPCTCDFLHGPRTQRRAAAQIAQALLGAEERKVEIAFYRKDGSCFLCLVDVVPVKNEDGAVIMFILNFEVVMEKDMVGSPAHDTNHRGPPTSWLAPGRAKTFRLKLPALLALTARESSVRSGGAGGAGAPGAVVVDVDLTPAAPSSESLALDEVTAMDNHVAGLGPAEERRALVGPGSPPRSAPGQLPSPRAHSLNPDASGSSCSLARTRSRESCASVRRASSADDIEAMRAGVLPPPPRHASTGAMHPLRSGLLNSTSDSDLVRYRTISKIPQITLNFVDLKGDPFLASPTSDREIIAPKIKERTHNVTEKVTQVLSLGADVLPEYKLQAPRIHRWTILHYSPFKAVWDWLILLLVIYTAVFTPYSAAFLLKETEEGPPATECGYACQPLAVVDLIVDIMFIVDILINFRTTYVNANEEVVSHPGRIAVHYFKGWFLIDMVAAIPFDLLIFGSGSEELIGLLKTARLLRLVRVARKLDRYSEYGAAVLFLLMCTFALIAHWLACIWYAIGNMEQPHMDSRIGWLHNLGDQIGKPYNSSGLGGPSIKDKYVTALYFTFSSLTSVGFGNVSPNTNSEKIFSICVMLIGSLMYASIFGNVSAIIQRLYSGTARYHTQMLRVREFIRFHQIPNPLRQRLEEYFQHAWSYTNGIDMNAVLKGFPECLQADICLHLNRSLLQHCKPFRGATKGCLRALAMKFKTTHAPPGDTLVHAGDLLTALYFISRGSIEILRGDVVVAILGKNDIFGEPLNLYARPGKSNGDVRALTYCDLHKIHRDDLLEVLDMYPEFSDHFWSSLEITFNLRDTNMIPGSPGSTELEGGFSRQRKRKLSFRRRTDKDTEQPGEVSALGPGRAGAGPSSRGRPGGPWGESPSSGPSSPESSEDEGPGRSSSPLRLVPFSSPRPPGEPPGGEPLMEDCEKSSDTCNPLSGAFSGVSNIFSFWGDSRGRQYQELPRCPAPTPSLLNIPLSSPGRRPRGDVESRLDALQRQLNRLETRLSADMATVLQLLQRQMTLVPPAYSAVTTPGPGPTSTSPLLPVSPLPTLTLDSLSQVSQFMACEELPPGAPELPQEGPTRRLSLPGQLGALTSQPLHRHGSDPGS
row,Compound,"hERG current change (%, negative = inhibition) at 10uM"
1,O=C(NCc1cccc(Cl)c1)c1cccc(S(=O)(=O)N2CCCCC2)c1,7.08%
2,CCOC(=O)c1c2c3c(cccc3n(C)c1=O)C(=O)c1ccccc1-2,-71.8%
3,CN1CCC(N(C)C(=O)c2ccccc2Nc2ccc(SC(F)F)cc2)CC1,-62.2%
4,CCCC(c1nnnn1CC1CCCO1)N1CCN(c2ccccc2)CC1.Cl (stereo not drawn),-4.74%
5,O=C(NC(=S)N1CCOCC1)c1cc2ccccc2o1,12.7%
6,N#Cc1ccc(Sc2ccccn2)c([N+](=O)[O-])c1,-61.5%
7,Cc1cc(C)n2nc(N)c(N=Nc3ccccc3)c2n1,-3.32%
8,CCN(CC)Cc1c(C(=O)N/N=C/c2c(Cl)cccc2Cl)nnn1-c1nonc1N,11.8%
9,COc1ccc(C(=O)OCC(=O)Nc2c(C)cccc2C)cc1,17.4%
10,CCOC(=O)c1ccc(-[n+]2c(-c3ccccc3)cc(-c3ccccc3)cc2-c2ccccc2)cc1.[O-][Cl+3]([O-])([O-])[O-],-77.9%
11,CC(C)/C=N\NC(=O)CCCCC(=O)N/N=C/C(C)C,6.11%
12,Cc1sc2ncnc(N3CCC(C(=O)NNC(=O)c4ccc(Cl)cc4)CC3)c2c1C,-11.2%
13,O=C(O)c1ccc(N(c2ccccc2)c2ccccc2)cc1,2.69%
14,O=C(Cn1c(=S)[nH]c2ccccc2c1=O)NCCc1ccccc1,16%
15,C=CCn1c(CNC(=O)c2cccs2)nnc1SCC(=O)c1ccc(Br)cc1,-19.3%
16,N=C1/C(=C\c2ccc(-c3cccc(C(=O)O)c3)o2)C(=O)N=C2SC=C(c3ccccc3)N12,0.469%
17,CSCCCN1CCC(n2nccc2NC(=O)CCCc2ccccc2)CC1,-62.5%
18,Cc1onc(-c2ccccc2)c1C(=O)OCCOc1ccc([N+](=O)[O-])cc1[N+](=O)[O-],-17.9%
19,NC(=O)CSC1=Nc2ccccc2C2=NC(c3ccccc3)C(=O)N12 (stereo not drawn),1.61%
20,Cc1ccc(OCc2cc(C(=O)NCc3cn4ccccc4n3)no2)cc1C,-38.7%
21,CCOc1cc(/C=N/NC(N)=O)cc(Br)c1OCC(=O)Nc1cccc2ccccc12,18.4%
22,Cn1c(N)c(C(=O)COC(=O)CSc2ccc(Cl)cc2)c(=O)n(C)c1=O,-61.2%
23,Cc1cccc(OCC(O)CN2CCN(c3ccccn3)CC2)c1C.Cl (stereo not drawn),-45.5%

row,Compound,"hERG current change (%, negative = inhibition) at 10uM"
1,Cc1ccc2c(cnn2C(=O)CCCC(=O)NC(C)c2ccccc2)c1 (stereo not drawn),-5.97%
2,OC1CCN(C(c2ccc3ncccc3c2)c2nnnn2C2CCCCC2)CC1 (stereo not drawn),-31.8%
3,COc1cc(NC(=O)CSc2nc(=O)n(CCN3CCOCC3)c3c2CCC3)cc(OC)c1,-41.9%
4,C=CCn1c(Cc2ccccc2)nc2c(cnn2-c2ccccc2)c1=O,-34.8%
5,CCCCOc1ccc(NC(=O)CSc2nnnn2C)cc1,-2.43%
6,COc1ccc(/C=C/C(=O)c2ccc[nH]2)c(OC)c1OC,-4.89%
7,O=C(c1cccc(S(=O)(=O)Nc2ccc(F)cc2)c1)N1CCCC1,-3.1%
8,CC(C)c1ccc(S(=O)(=O)N2CCN(CC(=O)c3ccc(O)c(O)c3)CC2)cc1,-24.6%
9,COc1ccc(N2CCN(CCCNC(=O)C(=O)c3c[nH]c4ccccc34)CC2)cc1,-69.7%
10,CCn1cc(SCC(=O)N2CCc3ccccc32)c2ccccc21,-1.74%
11,COCCNc1nc(CSc2ccccc2)nc2sc(C)c(C)c12,-5.97%
12,C#CC(C)(C)NC(=O)c1ccccc1OC,1.69%
13,O=C1N=C(N2CCN(c3ccccc3)CC2)S/C1=C/c1cccs1,-49.3%
14,CCCCNC(=O)CCc1nc2cccnc2n1Cc1ccc(OC)cc1,-18.1%
15,O=C(c1cccc([N+](=O)[O-])c1)N1CCN(S(=O)(=O)N2CCCCC2)CC1,-15.2%
16,COCC1CCCN(Cc2cn(Cc3ccccc3)nc2-c2cc3ccccc3o2)C1 (stereo not drawn),-72.8%
17,Cc1cc(C(=O)Nc2ccc(C(=O)O)cc2)c(C)o1,23.9%
18,CCOc1ccc(-c2nnc(SCC(=O)N(CC)CC)n2N)cc1,5.1%
19,NS(=O)(=O)c1cccc(-n2cnnn2)c1,-6.93%
20,O=C(NCC(c1cccnc1)N1CCN(c2ccc(F)cc2)CC1)c1ccc(F)cc1 (stereo not drawn),-47.6%
21,CCN(CC)S(=O)(=O)c1ccc(O)c(C(=O)OCC(=O)N(C)Cc2ccccc2)c1,-55.4%
22,O=C(Nc1ccc(O)c(C(=O)O)c1)c1ccc2c(c1)C(=O)N(CC1CCCO1)C2=O (stereo not drawn),6.21%
23,COc1ccc(Nc2nnc(SCc3cn4c(C)cccc4n3)s2)cc1,-52.2%

row,Compound,"hERG current change (%, negative = inhibition) at 10uM"
1,COc1ccc(S(=O)(=O)N2CCCCC2)cc1NC(=O)c1ccc([N+](=O)[O-])o1,-2.81%
2,CCc1ccc(S(=O)(=O)NCc2cn3ccsc3n2)s1,6.83%
3,COc1cccc(CC2(CO)CCCN(Cc3cn(C)c4ccccc34)C2)c1 (stereo not drawn),-77.9%
4,COc1ccc(C(c2oc(CO)cc(=O)c2O)c2oc(CO)cc(=O)c2O)cc1OC,14.3%
5,COc1ccc(CNC(=O)CN(C(=O)c2csnn2)c2ccc(F)cc2)cc1,-5.15%
6,CN1CCN(S(=O)(=O)c2ccc3c(c2)NC(=O)CS3)CC1,13.3%
7,COCCNC(=O)CSc1nc2ccc(N3CCOCC3)cc2c(=O)n1CCc1ccccc1,-55.1%
8,Cn1c(NC(=O)C2c3ccccc3Oc3ccccc32)cc(=O)n(C)c1=O,-3.72%
9,Cc1cc(/C=C2/C(=O)N(C)C(=S)N2C)ccc1N1CCCC1,7.27%
10,COc1ccc(C(=O)C2CCN(C(=O)c3ccc(C)cc3)CC2)cc1,-66.3%
11,Cc1nc2ccc(NC(=O)N3CCC(c4ccccc4)C3)cc2nc1C (stereo not drawn),-11.4%
12,O=C(c1ccoc1)N1CCC(CO)(CCc2ccccc2)CC1,-28.7%
13,COc1ccccc1C(=O)Nc1ccnn1C1CCN(Cc2ncc[nH]2)CC1,-16.3%
14,CCOC(=O)N1CCC(N2Cc3cccc(C(=O)N4CC(C)CC(C)C4)c3C2=O)CC1 (stereo not drawn),6.31%
15,O=C(C1=C[C@@H](C2CCCCC2)C[C@@H](OCc2ccc(CO)cc2)O1)N1CCN(Cc2ccc3c(c2)OCO3)CC1,4.46%
16,O=C(CCNC(=O)c1ccc([N+](=O)[O-])cc1)Nc1cccc(S(=O)(=O)N2CCOCC2)c1,-31.7%
17,C=CCn1c(SCC(=O)Nc2c(C)n(C)n(-c3ccccc3)c2=O)nc2sc(C)c(-c3ccccc3)c2c1=O,-54%
18,CSCCNC(=O)c1ccc(OC2CCN(CCc3ccccc3)CC2)cc1,-64.6%
19,CC(NC(=O)CSc1nnc(CC(=O)Nc2ccc(Cl)c(Cl)c2)n1C)c1ccccc1 (stereo not drawn),4.55%
20,CCCc1ccc(OCC(O)CN2CCN(CCO)CC2)cc1.Cl (stereo not drawn),-13.7%
21,COc1ccc(NC(=O)CN2CCN(CC(=O)Nc3ccccc3Cl)CC2)c(OC)c1,-78%
22,COC(=O)c1cc(C(=O)N2CCN(c3ncccn3)CC2)cc([N+](=O)[O-])c1,-5.19%
23,Cc1ccc(-c2n[nH]c(=O)c3ccccc23)cc1N,5.75%

row,Compound,"hERG current change (%, negative = inhibition) at 10uM"
1,COc1ccccc1C(=O)NCC(=O)NCCC(c1ccccc1)c1ccccc1,-64.4%
2,COc1cc(C2NC(=O)CCC2[N+](=O)[O-])cc(OC)c1OC (stereo not drawn),29.6%
3,Cc1sc2nc(SCC(=O)NCc3ccco3)n(-c3ccccc3)c(=O)c2c1C,8.63%
4,CN(C)CC/C=C1/c2ccc(F)cc2Sc2ccc(Cl)cc21.Cl,5.06%
5,COc1cc(CC(=O)OCC(=O)Nc2ccc3c(c2)OCCO3)cc(OC)c1OC,26%
6,COc1cnc(-c2ccccn2)nc1Oc1ccccc1,-72.8%
7,CC(=O)c1ccc(N2CCN(S(=O)(=O)c3ccc(-c4cc(C)no4)s3)CC2)cc1,-1.08%
8,CCOC(=O)c1c(S(=O)(=O)NCCc2ccc(OC)c(OC)c2)c(C)n(C)c1C,4.97%
9,C=CCn1c(SCC(=O)Nc2ccc(C(=O)O)cc2)nnc1-c1cccnc1,34.6%
10,Cc1occc1C(=O)/C(C#N)=C/c1ccc(O)c(Br)c1,6.16%
11,CN(CC(=O)Nc1ccccc1Cl)C(=O)COC(=O)c1cc([N+](=O)[O-])ccc1N1CCOCC1,-44.4%
12,O=C(CNC(=S)N(CCCN1CCOCC1)Cc1cccs1)NC1CCCC1,-19.7%
13,Cc1nonc1C1CCCN1Cc1cn[nH]c1-c1ccc(-c2ccccc2)cc1 (stereo not drawn),-24.6%
14,CSc1ccc(S(=O)(=O)NCC(=O)OCC(=O)N2CCCCC2C)cc1[N+](=O)[O-] (stereo not drawn),4.74%
15,COC(=O)C1=C(c2ccc(C(C)=O)cc2)C[C@@H]2CC[C@H]1N2C(=O)NCc1ccc(C(F)(F)F)cc1,30%
16,O=c1cc(CSc2ccc(Cl)cc2)nc(-c2ccccn2)[nH]1,-0.0469%
17,CCN1CCc2c(C#N)c(N3CCOCC3)nc(NCCO)c2C1,11.8%
18,Cc1ccnc(NC(=O)CCC(=O)N(CC(=O)NC(C)(C)C)c2ccc3c(c2)OCCO3)c1,17.8%
19,C=CCc1ccc(OCCOCCOc2cccc3ccc(C)nc23)c(OC)c1.O=C(O)C(=O)O,-61.6%
20,Cc1ccc(-n2cc(CN3CCN(c4ccccn4)CC3)c(-c3ccc(F)cc3)n2)cc1,11.2%
21,O=C(NCCc1ccccc1)c1ccc(Cl)c(S(=O)(=O)N2CCCC2)c1,-23.1%
